# Data as given in PubChem BioAssay AID504321 (NMMLSC, 2011).
# “And” between values parts separate entries of the source, which are not always exact repeats. Equal entries are not always repeated. Unmarked numbers belong to inactive results. The source made the active and inactive calls.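 The calls were made as follows: active = GFP response vs DMSO above 150% with enough events counted; inconclusive = fewer than 70 events counted for a yeast strain; inactive = the rest.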
# Experiment: yeast MEP2-GFP fusion level changes, TOR pathway – flow cytometry, third cherry pick, S. cerevisiae, confirmation (AID 504321);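 also: median per-cell GFP fluorescence by flow cytometry across all yeast cells; ratio of sample to DMSO median GFP so 100% equals the DMSO level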
# Details: S. cerevisiae MEP2-GFP strain, 3 h, at 10 µM, stronger effect = higher value
row,SMILES,GFP response vs DMSO
1,C/C(=C\C(=O)c1ccc(C)cc1)Nc1cccc(O)c1,108%
2,Oc1c(I)cc(Cl)c2cccnc12,181% (active)
3,Cc1cn2c(N)c(C=C3C=C(Cl)C(=O)C(Cl)=C3)c(=O)nc2s1,112%
4,Brc1ccc2ncnc(NCc3ccccc3)c2c1,105%
5,CC(=O)C(CC(=O)N1CCCC1)C(=O)Nc1ccc(Cl)cc1 (centres undefined),105%
6,Cc1ccc2c(Cl)cc(Cl)c(O)c2n1,168% (active)
7,CC1=CN2C(=N)/C(=C/c3ccc([N+](=O)[O-])o3)C(=O)N=C2S1,5270% (active)
8,COc1ccccc1-c1cc(C(F)(F)F)nc(S(=O)(=O)CCCC(=O)O)n1,110%
9,Cc1cccc(N/C=C/C(=O)c2ccc(Cl)cc2)c1,112%
10,O=C(/C=C/Nc1cccc(O)c1)c1ccccc1,112%
11,CC(=O)NCCOc1cccc2cccnc12,110%
12,Cc1cccc(Nc2cc(=O)[nH]c(=O)[nH]2)c1C,114%
13,COc1ccc(-c2cc(C(F)(F)F)nc(S(C)(=O)=O)n2)cc1OC,114% and 121%
14,CCCCC(=O)NCCc1cc2c(OC)ccc(OC)c2[nH]c1=O,108%
15,NC(=O)c1ccnc2c(O)cccc12,108%
16,COc1ccccc1-c1cc(C(F)(F)F)nc(S(C)(=O)=O)n1,142%
17,COC(=O)c1cc(=O)c2cccc(OC)c2[nH]1,110%
18,Oc1c(Br)cc(Br)c2cccnc12,189% (active)
19,O=C(Nc1ccc(-c2nc3ccccc3o2)cc1)c1cccnc1,103%
20,COc1ccccc1Nc1nc(NCCCN(C)C)nc(N)c1[N+](=O)[O-],112%

row,SMILES,GFP response vs DMSO
1,CC1=CN2C(=N)/C(=C/c3ccco3)C(=O)N=C2S1,105%
2,Oc1ccc(Cl)c2cccnc12,101%
3,C=CCNc1ncnc2ccc(Br)cc12,110%
4,C=CCNc1ncnc2ccccc12,114%
5,O=C(N/N=C/c1ccccc1F)c1cccc2ccccc12,108%
6,Cc1nc(Nc2ccc(Br)cc2Br)c([N+](=O)[O-])c(=O)[nH]1,112%
7,O=C(Nc1nc(-c2ccccn2)cs1)c1ccccc1-n1cnnn1,94.7%
8,Oc1c(Cl)cc(Cl)c2cccnc12,181% (active)
9,O=C(Nc1cccc(Cl)c1)ON=C1c2ccccc2-c2ccccc21,110%
10,COC(=O)COc1c(Cl)cc(Cl)c2ccc(C)nc12,118%
11,O=C(N/N=C/c1ccccc1O)c1cccc2ccccc12,110%
12,COc1ccc(OC)c2c(=O)cc(C(=O)O)[nH]c12,105%
13,COc1ccc(OC)c2c(C)cc(C)nc12,108%
14,COc1cccc2c(O)cc(=O)n(C)c12,108%
15,C[n+]1cccc2cccc([O-])c21,116%
16,COCCNc1nc(N)c([N+](=O)[O-])c(Nc2ccc(F)cc2)n1,105%
17,Cc1cc(C)c(NC(=O)CC(=O)c2ccccc2)c(Cl)c1,105%
18,COc1cc(=O)n(C)c2c(O)cccc12,110%
19,Cc1nc(Nc2ccc(Cl)cc2)c(C#N)c(=O)[nH]1,108%
